This is an account of results in PMC7862700, “An all-to-all approach to the identification of sequence-specific readers for epigenetic DNA modifications on cytosine”.

Assay in all cases: DAPPL (digital affinity profiling via proximity ligation, sequencing); 10 mM Tris-HCl pH 7.5, 50 mM NaCl, 1 mM DTT, 4% glycerol, room temperature, 30 min; GST-TFs on glutathione beads, 16-mer random dsDNA library, 0.1% formaldehyde crosslink after washing; high values mean tight binding
What all share (conditions): protein: recombinant; tags: N-terminal GST; dsDNA, one strand shown

In one assay the target is T1, FLI1 (Homo sapiens, UniProt Q01543 1-452).
T1 sequence: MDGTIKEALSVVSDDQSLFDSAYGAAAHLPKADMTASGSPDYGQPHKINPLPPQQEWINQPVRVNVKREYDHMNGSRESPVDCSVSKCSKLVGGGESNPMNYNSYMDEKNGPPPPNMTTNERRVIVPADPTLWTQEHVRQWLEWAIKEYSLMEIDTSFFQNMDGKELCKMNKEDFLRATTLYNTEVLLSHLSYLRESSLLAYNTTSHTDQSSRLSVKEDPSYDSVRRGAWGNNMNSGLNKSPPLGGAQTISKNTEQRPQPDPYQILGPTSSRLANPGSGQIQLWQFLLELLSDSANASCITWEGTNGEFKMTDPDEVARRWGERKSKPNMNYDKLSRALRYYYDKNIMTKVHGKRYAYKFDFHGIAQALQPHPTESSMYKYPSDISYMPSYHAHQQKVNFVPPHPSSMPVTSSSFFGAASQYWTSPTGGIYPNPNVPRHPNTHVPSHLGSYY
The method in brief: (§1)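 The binding signal reported is, for every hexamer, its read frequency for a factor over its read frequency for the tag-only sample. Reads came from pools of yeast-expressed, GST-fused human transcription factors on glutathione beads, barcoded with DNA and mixed with that sample, which were incubated with 200 nmole of a random double-stranded 16-mer DNA library in Tris/NaCl/DTT/glycerol buffer at room temperature for 30 min. After washing, the pools were crosslinked with 0.1% formaldehyde, proximity-ligated with BsaI/T4 ligase for 1 h at 37 °C, PCR-amplified and sequenced on an Illumina NextSeq500.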

The target in another assay is T2, ELK1 (Homo sapiens, UniProt P19419 1-428).
T2 sequence: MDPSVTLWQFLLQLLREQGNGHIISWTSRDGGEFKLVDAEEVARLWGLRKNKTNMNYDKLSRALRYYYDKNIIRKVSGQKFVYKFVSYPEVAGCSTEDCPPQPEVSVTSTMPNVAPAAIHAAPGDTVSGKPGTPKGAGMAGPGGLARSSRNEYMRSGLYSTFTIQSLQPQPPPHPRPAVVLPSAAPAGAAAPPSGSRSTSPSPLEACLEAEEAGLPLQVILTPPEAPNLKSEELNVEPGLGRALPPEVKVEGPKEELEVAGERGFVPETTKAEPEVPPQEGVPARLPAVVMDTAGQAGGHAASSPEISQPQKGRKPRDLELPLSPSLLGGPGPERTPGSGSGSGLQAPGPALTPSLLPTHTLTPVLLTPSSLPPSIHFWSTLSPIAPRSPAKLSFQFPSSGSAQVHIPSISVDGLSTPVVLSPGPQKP
The method in brief:
as §1

A further assay deals with T3, GABPA (Homo sapiens, UniProt Q06546 1-454).
T3 sequence: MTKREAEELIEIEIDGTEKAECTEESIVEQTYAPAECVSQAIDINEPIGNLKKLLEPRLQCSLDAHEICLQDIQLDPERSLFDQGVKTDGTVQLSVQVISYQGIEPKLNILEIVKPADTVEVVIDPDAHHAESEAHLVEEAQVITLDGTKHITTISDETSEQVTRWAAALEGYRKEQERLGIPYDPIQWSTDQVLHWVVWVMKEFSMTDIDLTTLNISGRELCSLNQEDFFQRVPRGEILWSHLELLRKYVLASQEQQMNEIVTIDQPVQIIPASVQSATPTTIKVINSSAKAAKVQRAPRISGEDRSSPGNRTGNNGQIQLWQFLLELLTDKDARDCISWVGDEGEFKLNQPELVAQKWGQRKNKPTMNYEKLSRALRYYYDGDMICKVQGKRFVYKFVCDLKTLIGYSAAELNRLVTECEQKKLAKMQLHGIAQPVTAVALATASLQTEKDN
The procedure, abridged: as §1

Another assay addresses T4, ERG (Homo sapiens, UniProt P11308 1-479).
T4 sequence: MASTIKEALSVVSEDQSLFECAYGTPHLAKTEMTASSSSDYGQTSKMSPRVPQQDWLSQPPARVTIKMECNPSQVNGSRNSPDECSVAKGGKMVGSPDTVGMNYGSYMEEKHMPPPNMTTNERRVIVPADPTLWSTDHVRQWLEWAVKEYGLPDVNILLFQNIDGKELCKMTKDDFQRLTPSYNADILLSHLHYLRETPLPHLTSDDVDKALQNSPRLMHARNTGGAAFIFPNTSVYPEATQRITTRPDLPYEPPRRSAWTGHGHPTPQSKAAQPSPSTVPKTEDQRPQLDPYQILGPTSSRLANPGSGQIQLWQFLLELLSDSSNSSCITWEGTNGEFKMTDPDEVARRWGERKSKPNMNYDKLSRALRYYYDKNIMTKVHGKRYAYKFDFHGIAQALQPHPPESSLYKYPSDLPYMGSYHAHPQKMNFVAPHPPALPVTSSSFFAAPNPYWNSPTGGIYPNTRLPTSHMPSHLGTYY
The method in brief:
as §1

A further assay has as its target T5, EHF (Homo sapiens, UniProt Q9NZC4 1-300).
T5 sequence: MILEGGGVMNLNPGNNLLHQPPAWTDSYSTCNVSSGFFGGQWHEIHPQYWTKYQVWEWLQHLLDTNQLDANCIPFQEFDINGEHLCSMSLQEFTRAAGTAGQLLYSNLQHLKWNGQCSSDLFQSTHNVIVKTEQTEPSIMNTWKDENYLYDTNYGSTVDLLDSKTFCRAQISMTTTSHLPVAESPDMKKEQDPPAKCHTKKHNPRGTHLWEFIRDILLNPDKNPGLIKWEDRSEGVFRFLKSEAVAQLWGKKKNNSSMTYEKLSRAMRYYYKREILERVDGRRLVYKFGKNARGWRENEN
The procedure, abridged:
as §1

The next assay deals with SPI1 (Homo sapiens, UniProt P17947 1-270). The method in brief: as §1
In a further assay the target is SPIB (Homo sapiens, UniProt Q01892 1-262). The method in brief:
as §1

In another assay the target is T6, ELK3 (Homo sapiens, UniProt P41970 1-407).
T6 sequence: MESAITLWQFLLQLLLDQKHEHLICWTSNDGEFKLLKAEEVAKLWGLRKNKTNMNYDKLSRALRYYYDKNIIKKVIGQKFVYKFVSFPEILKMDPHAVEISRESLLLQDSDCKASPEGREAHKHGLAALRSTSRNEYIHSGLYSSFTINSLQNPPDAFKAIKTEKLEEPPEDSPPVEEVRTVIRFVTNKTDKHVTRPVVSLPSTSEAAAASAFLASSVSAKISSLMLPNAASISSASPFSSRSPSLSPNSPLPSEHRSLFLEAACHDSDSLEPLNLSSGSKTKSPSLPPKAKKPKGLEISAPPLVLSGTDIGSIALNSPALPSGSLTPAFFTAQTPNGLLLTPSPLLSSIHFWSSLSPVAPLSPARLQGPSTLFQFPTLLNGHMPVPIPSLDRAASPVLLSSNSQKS
The method in brief:
as §1

The target in another assay is T7, FEV (Homo sapiens, UniProt Q99581 1-238).
T7 sequence: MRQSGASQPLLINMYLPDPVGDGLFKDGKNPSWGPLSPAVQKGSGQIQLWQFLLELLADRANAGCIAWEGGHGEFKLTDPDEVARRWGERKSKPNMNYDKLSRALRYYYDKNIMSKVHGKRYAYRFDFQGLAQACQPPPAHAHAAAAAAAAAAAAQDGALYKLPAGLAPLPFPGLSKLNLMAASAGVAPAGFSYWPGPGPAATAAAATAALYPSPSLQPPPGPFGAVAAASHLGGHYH
The procedure, abridged:
as §1

The target of another assay is ETV5 (Homo sapiens, UniProt P41161 1-510). The procedure, abridged:
as §1

The target of a further assay is T8, SPIC (Homo sapiens, UniProt Q8N5J4 1-248).
T8 sequence: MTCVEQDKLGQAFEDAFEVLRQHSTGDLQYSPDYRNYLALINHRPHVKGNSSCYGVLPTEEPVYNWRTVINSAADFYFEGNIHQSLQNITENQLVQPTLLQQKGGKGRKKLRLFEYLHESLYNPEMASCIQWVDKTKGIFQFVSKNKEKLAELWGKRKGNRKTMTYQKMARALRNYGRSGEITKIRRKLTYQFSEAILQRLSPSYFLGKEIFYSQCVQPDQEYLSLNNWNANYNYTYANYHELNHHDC
The procedure, abridged:
as §1

A further assay deals with ELF4 (Homo sapiens, UniProt Q99607 1-663). The method in brief:
as §1

Another assay deals with T9, ELK4 (Homo sapiens, UniProt P28324-2 1-405).
T9 sequence: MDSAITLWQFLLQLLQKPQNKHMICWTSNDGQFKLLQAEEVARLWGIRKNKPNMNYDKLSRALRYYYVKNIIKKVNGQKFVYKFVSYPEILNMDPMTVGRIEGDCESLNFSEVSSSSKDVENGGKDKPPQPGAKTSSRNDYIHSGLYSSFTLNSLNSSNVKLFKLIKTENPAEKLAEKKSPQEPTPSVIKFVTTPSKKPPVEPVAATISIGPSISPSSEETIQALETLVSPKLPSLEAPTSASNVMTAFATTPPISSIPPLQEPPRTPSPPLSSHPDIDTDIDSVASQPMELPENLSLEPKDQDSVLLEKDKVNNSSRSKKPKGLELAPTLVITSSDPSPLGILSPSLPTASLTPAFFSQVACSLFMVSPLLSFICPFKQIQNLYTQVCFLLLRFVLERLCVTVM
The procedure, abridged: as §1

The next assay concerns the target T10, ETV2 (Homo sapiens, UniProt O00321 1-342).
T10 sequence: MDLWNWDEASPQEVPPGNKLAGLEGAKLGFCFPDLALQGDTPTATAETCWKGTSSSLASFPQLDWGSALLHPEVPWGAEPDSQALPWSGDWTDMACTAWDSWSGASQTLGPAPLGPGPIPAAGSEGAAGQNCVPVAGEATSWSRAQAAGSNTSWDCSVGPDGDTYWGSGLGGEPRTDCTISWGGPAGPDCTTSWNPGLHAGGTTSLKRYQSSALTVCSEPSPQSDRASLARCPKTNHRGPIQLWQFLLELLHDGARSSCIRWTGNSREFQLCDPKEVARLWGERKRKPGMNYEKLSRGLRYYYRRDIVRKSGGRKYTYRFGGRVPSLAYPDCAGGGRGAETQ
The method in brief: as §1

A further assay deals with T11, ELF3 (Homo sapiens, UniProt P78545 1-371).
T11 sequence: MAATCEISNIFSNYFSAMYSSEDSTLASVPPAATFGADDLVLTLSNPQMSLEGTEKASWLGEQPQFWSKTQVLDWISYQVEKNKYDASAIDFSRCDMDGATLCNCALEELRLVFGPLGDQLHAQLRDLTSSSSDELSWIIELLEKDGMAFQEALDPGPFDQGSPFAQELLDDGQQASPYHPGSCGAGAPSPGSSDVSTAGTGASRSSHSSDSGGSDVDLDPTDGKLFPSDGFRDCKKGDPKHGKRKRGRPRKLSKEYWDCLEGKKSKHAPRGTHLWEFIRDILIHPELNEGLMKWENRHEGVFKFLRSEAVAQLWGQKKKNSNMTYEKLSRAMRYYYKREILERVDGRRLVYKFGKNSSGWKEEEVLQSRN
The method in brief: as §1

In the next assay the target is CRX (Homo sapiens, UniProt O43186 1-299). The procedure, abridged: as §1
Sequence of CRX (O43186 whole entry): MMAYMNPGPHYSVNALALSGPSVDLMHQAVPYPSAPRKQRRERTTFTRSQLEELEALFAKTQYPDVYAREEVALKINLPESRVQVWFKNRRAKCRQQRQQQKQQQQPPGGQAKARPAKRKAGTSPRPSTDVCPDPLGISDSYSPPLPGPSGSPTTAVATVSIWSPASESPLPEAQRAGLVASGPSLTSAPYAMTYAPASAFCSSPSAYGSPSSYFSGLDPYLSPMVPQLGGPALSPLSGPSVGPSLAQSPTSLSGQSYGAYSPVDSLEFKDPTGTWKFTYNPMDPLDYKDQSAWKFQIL
The next assay has as its target ETV1 (Homo sapiens, UniProt P50549 1-477). The procedure, abridged: as §1

Sequence of ETV1 (P50549 whole entry): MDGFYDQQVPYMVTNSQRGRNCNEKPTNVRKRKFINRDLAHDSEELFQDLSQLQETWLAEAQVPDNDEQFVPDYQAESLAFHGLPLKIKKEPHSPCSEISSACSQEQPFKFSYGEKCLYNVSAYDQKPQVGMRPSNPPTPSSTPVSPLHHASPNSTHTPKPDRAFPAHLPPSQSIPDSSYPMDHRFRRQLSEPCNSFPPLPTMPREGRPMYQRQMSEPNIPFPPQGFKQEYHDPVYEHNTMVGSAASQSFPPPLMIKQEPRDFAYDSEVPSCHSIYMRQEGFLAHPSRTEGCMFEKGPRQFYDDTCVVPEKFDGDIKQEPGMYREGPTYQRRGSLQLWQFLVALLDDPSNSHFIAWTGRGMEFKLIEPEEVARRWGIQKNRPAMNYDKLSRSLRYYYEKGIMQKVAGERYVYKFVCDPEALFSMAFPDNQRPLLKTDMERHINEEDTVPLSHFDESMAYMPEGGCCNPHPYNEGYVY
Sequence of ELF4 (Q99607 whole entry): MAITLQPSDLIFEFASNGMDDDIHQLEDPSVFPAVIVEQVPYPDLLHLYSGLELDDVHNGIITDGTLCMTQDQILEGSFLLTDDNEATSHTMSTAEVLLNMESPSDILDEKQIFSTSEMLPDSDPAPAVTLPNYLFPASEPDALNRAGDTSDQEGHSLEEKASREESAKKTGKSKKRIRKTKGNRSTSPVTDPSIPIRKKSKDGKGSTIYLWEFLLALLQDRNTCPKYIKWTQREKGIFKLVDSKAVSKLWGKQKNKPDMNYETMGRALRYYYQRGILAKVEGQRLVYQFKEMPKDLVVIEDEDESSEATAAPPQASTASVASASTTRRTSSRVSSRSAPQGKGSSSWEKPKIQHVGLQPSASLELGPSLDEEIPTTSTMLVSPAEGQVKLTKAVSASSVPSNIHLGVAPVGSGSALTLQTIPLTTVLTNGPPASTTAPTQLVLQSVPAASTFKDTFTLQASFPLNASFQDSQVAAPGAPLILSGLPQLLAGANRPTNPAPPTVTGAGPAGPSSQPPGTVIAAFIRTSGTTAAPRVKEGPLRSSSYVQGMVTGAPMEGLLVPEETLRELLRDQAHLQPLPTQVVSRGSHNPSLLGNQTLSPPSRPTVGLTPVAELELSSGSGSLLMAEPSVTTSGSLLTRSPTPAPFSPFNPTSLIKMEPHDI
Sequence of SPIB (Q01892 whole entry): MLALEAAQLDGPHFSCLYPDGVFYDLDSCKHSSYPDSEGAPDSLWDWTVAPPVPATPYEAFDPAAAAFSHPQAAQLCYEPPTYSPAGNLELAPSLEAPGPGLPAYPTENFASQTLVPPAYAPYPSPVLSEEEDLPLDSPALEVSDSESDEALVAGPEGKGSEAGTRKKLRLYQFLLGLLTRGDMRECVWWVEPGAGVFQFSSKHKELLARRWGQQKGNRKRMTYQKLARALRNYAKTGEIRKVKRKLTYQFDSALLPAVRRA
Sequence of ETV5 (P41161 whole entry): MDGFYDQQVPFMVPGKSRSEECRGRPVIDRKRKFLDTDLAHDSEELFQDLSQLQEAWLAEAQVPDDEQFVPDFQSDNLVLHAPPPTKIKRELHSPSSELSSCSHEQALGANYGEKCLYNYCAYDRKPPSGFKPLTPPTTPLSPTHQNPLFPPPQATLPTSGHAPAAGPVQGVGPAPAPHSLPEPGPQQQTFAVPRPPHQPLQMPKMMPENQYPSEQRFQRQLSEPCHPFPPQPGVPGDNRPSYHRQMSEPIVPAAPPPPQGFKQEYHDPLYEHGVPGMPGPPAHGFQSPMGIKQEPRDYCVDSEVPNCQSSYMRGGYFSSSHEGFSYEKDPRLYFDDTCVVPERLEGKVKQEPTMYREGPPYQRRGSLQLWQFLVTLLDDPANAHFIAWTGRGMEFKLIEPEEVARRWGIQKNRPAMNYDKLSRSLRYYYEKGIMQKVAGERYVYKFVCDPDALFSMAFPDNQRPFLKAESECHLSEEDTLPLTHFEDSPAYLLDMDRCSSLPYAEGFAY

Take TAGCGG: the binding signal was 1.14 fold enrichment (6-mer frequency, TF over GST control) with FLI1; 1.1 fold enrichment (6-mer frequency, TF over GST control) with ELK1; 1.06 fold enrichment (6-mer frequency, TF over GST control) in the assay with GABPA; 1.16 fold enrichment (6-mer frequency, TF over GST control) with ERG; 1.24 fold enrichment (6-mer frequency, TF over GST control) with EHF; 1.23 fold enrichment (6-mer frequency, TF over GST control) with SPI1. Besides, the binding signal in the assay with SPIB is 1.17 fold enrichment (6-mer frequency, TF over GST control); with ELK3, 1.08 fold enrichment (6-mer frequency, TF over GST control); with FEV, 1.12 fold enrichment (6-mer frequency, TF over GST control); with ETV5, 1.13 fold enrichment (6-mer frequency, TF over GST control); with SPIC, 1.04 fold enrichment (6-mer frequency, TF over GST control); with ELF4 it was 1 fold enrichment (6-mer frequency, TF over GST control). The binding signal in the assay with ELK4 was 1.06 fold enrichment (6-mer frequency, TF over GST control); with ETV2, 1.19 fold enrichment (6-mer frequency, TF over GST control); with ELF3, 1.02 fold enrichment (6-mer frequency, TF over GST control); with CRX, 1.26 fold enrichment (6-mer frequency, TF over GST control); with ETV1 it was 1.05 fold enrichment (6-mer frequency, TF over GST control).
